Laboratory results from PubChem BioAssay AID492994 (Johns Hopkins Ion Channel Center, 2010).
Measured potencies and affinities stand elsewhere. Active and inactive are the calls of the source.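 Rule for the calls: active = TRPC4 ion channel inhibited over 30% at some tested dose, with a fitted dose response curve; inactive = no inhibition or no dose response curve.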

molecular target: Short transient receptor potential channel 4 (Mus musculus) (UniProt Q9QUQ5); experiment: potency of mouse TRPC4 calcium flux blockers – cell-based, HEK293 TRPC4/mu-opioid, DAMGO stimulus, Fluo-4, dose response (AID 492994); settings: HEK293 TRPC4/mu-opioid cells, Fluo-4 calcium flux, DAMGO-activated; series mostly up to 20 µM
Sequence (Q9QUQ5 whole entry, looked up): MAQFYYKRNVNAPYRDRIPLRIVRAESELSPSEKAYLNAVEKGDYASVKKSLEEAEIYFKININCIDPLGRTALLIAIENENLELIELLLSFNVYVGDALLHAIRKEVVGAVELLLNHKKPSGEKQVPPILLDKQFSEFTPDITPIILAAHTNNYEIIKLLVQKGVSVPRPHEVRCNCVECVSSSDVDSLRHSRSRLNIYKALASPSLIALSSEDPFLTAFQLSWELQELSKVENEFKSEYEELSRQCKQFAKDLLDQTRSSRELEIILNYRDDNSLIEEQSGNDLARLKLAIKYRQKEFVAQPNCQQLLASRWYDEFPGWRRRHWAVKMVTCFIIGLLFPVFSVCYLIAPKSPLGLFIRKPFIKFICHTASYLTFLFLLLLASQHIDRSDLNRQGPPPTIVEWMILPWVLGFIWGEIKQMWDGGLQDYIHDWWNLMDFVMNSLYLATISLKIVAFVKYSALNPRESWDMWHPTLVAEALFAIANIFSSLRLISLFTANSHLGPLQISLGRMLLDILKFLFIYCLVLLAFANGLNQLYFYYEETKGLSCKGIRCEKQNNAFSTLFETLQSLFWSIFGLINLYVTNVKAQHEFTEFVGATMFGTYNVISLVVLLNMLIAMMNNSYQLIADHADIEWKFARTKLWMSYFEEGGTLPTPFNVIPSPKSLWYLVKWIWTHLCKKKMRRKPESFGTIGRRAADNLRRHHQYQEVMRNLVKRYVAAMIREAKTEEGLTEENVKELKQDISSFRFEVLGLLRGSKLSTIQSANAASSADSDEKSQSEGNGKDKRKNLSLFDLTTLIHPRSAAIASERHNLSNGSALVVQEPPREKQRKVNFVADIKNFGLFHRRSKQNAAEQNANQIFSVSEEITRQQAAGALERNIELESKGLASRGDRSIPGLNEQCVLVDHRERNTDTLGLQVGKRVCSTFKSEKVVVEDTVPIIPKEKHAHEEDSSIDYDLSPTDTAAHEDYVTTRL

outcome, inactive:
Cc1ccnc(N2CCCCCC2)n1, FC(F)(F)c1cc(N2CCCC2)nc2ccccc12, Cc1cc(N2CCN(c3ccccc3C#N)CC2)nc2ccccc12, Cc1cc(N(C)CCN(C)C)nc2ccccc12, FC(F)(F)c1cc(N2CCCCC2)nc2ccccc12, c1ccc(-c2cc(N3CCCCCC3)nc3ccccc23)cc1, COc1ccccc1N1CCN(c2cc(C)c3ccccc3n2)CC1, COc1ccc(N2CCN(c3cc(C)c4ccccc4n3)CC2)cc1, Cc1cc(N2CCCCCC2)nc2c(C)cccc12, CCc1ccc2nc(N3CCCCC3)cc(C)c2c1, c1ccc(-c2cc(N3CCCC3)nc3ccccc23)cc1, Cc1ccnc(N2CCCCC2)n1, Cc1ccnc(N2CCCCCC2)c1, FC(F)(F)c1cc(N2CCCCCC2)nc2ccccc12, Cc1ccnc(N2CCCC2)c1, c1ccc(-c2cc(N3CCCCC3)nc3ccccc23)cc1, Cc1cc(N2CCN(CC3CCCO3)CC2)nc2ccccc12 (stereo not given), Cc1cc(N2CCCCC2)nc2c(C)cccc12, Cc1ccnc(N2CCCC2)n1, Cc1ccnc(N2CCCCC2)c1
